# MITF inh: MITF inhibitors, primary screen, biochemical, AlphaScreen, human; Microphthalmia-associated transcription factor (Homo sapiens), O75030; AlphaScreen MITF homodimerization, bead proximity signal; inhibition, % at 2.6 µM; 650,000 tested, 0.91% active; in the data active = inhibition above about 50%;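 note: 0% = vehicle wells with protein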
# FBW7 activator: FBW7 E3 ligase activators, primary screen, biochemical, AlphaScreen, human | F-box/WD repeat-containing protein 7 (Homo sapiens), Q969H0 | AlphaScreen FBW7–phospho-cyclin E peptide binding, activator screen | normalized activity (activation), % at 26.1 µM | 650,000 tested, 0.13% active; in the data active = normalized activity above about 1.9%;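 note: purified mutant Fbw7 with reduced substrate affinity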
# TEAD-YAP inh: TEAD-YAP interaction inhibition, primary screen, TEAD-YAP interaction inhibitor project, luminescence, HEK-TIYL cells; 640,000 tested, 1.4% active; TEAD-Gal4/YAP UAS-luciferase luminescence; inhibition, % at 9.12 µM; AID 1259422, 2018; in the data active = inhibition above about 32%;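 note: 0% = median of test compound wells and 100% = reference inhibitor wells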
# GPR151 activ: activators of human GPR151, primary screen, cell-based, PathHunter beta-arrestin, luminescence. PathHunter beta-arrestin GPR151 cells. activation, % at 11.2 µM. 650,000 tested, 1% active; in the data active = activation above about 4.9%;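 note: 0% = median of compound wells and 100% = cells with positive control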
# Target sequence (Q8TDV0 whole entry, looked up): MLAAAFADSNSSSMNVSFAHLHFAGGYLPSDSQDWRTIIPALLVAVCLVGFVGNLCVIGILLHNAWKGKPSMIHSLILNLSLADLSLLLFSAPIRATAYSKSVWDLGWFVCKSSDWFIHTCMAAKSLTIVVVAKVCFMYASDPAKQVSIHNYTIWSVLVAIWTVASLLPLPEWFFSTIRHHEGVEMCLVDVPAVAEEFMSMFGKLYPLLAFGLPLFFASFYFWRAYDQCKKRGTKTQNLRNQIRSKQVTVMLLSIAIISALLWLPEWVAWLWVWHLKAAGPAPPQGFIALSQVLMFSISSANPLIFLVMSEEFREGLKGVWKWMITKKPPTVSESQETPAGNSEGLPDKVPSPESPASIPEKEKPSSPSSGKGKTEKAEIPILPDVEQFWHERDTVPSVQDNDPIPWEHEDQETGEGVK
# GPR151 confirm: GPR151 activators, triplicate retest, confirmation, cell-based, PathHunter beta-arrestin, luminescence; shares compounds with GPR151 activ; GPR151 PathHunter beta-arrestin cells, 90 min; % of EA-reagent control over plate median; activation, % at 11.2 µM; 6,700 tested, under 10 active;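 active = mean percent activation across replicates above the confirmation screen cutoff of 4.91%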
# GPR119 ag: GPR119 activators in beta-arrestin cells, counter-screen for GPR151 activator project, cell-based, PathHunter beta-arrestin, luminescence, triplicate; shares compounds with GPR151 activ; 90 min; 0 = compound-well median, 100 = enzyme-acceptor control; activation, % at 11.2 µM; 6,700 tested, 0.3% active;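 active = mean percent activation in the counterscreen above 29.09%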;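 note: counterscreen on off-target GPR119 to flag nonselective hits from the GPR151 activator screen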
# An asterisk follows results filed as active; nt = no result shown; ! = not active in a repeat. The list is not random: actives were taken first. Their share in the collection is about 3.5%.
SMILES,MITF inh,FBW7 activator,TEAD-YAP inh,GPR151 activ,GPR151 confirm,GPR119 ag
COc1ccc(CCNc2nc(-c3ccc(OC)cc3)nc3c2ncn3C(C)C)cc1,0,0,-1,1,nt,nt
Cc1ccc(C(=O)Nc2cc3cc(Br)ccc3oc2=O)cc1C,-2,0,-10,-1,nt,nt
O=C(NC1CC1)c1cnc(N2CCN(c3ccccn3)CC2)s1,10,0,-17,5.0*,1,3
COc1ccc(COC(=O)C2=C(C)NC3=C(C(=O)CC(C)(C)C3)C2c2ccc(-c3ccccc3)cc2)cc1 (configuration not stated),5,0,15,-1,nt,nt
CC(NC(=O)C1CC1)C(c1cccs1)N1CCN(c2ccccc2F)CC1 (configuration not stated),0,0,3,2,nt,nt
CC(NCC(C)(C)CN(C)C)C(=O)Nc1ccccc1 (configuration not stated),6,0,5,7.0*,1,3
CC(C)CC(=O)NCC1CC(Cc2ccc(F)cc2)=NO1 (configuration not stated),-22,0,10,-1,nt,nt
Cc1cc(-c2nc3cc(Cl)ccc3c(=O)o2)ccc1[N+](=O)[O-],-4,0,-4,6.3*,0,3
CO[C@H]1C=CO[C@@]2(C)Oc3c(C)c(O)c4c(O)c(c(C=NN5CCN(C)CC5)c(O)c4c3C2=O)NC(=O)C(C)=CC=C[C@H](C)[C@H](O)[C@@H](C)[C@@H](O)[C@@H](C)[C@H](OC(C)=O)[C@@H]1C,-4,0,nt,6.0*!,0,-6
O=C(NCCc1nnc2n1CCN(Cc1cccc3ccccc13)CC2)C1CCCO1 (configuration not stated),-18,0,-5,2,nt,nt
O=S(=O)(NCC(c1ccsc1)N1CCCC1)c1cccc2ccccc12 (configuration not stated),4,0,-11,0,nt,nt
CCOc1ccc(CCNS(=O)(=O)c2ccc3c(c2)CCN3C(C)=O)cc1OCC,8,0,23,0,nt,nt
Nc1ncnc2nc(SCCO)[nH]c12,-9,0,-7,7.0*,-1,-5
Cc1cc(C(=O)Nc2cccc(NC(=O)c3ccccc3)c2)ccc1[N+](=O)[O-],8,0,-11,6.3*,0,3
COc1ccc(C2=CC(c3cc(OC)c(OC)c(OC)c3)n3nnnc3N2)cc1 (configuration not stated),16,0,61*,7.3*,0,-10
COCCCNC(=O)c1ccc(OC)cc1,23,0,-10,-2,nt,nt
CCc1ccccc1NC(=O)COc1ccc(C#N)cc1,15,1,-6,7.5*,1,4
O=C(Nc1c2c(nn1-c1ccc([N+](=O)[O-])cc1)CSC2)c1ccc(Br)o1,8,0,14,5.2*,-1,-4
CC(C)n1c(Nc2ccnn2C)nc2c(Nc3ccc(N4CCOCC4)cc3)ncnc21,13,0,-5,5.5*,0,-3
Oc1ccc(C(c2ccc(O)cc2)c2ccc(F)cc2)cc1,6,0,7,7.7*,-1,20
CCOC(=O)COn1c(=O)c(-c2ccc(Oc3ccccc3)cc2)[n+]([O-])c2ccccc21,-10,0,-12,5.3*,0,-6
Cc1cc(Nc2ccccc2)n(-c2ccc([N+](=O)[O-])cc2)n1,13,0,-3,0,nt,nt
CCn1c(C)nc2cc(C(=O)NNC(=O)NC3CCCCC3)ccc21,9,0,0,0,nt,nt
Cc1no[n+]([O-])c1COc1ccccc1C=C1C(=O)NC(=S)NC1=O,29,0,-1,6.2*,0,-1
CCCCC1CCC(C(=O)OCC(=O)c2ccc(-c3ccc(Br)cc3)cc2)CC1 (configuration not stated),4,0,9,6.6*,0,-4
COCCn1c(=NC(=O)CCS(=O)(=O)c2ccccc2)sc2cc(OC)ccc21,2,0,1,6.7*,0,6
COCCNc1c(-c2ccc(O)cc2O)nc2cnccn12,1,0,-5,1,nt,nt
COc1cccc(CN2CCN(c3ncccn3)CC2)c1,30,0,-6,0,nt,nt
